These results are taken from PubChem BioAssay AID603 (National Center for Advancing Translational Sciences (NCATS), 2007).

In all, about 71,000 compounds went through this assay and about 180 (0.25%) were called active. Many of the other results were omitted from the sample, so actives are more common in it than they were. Unmarked numbers belong to inactive results. Calls follow the shape of the dose curve; as a rule, active = well fitted curve in the direction sought with a large enough effect; inconclusive = small, poorly fitted or top-dose-only effect; inactive = flat fitted curve, though single readings scatter.
% is scaled to controls: 0 for no effect and ±100 for the full control effect.

The assay has as its system DNA polymerase III holoenzyme (E. coli). Briefly: qHTS Assay for Inhibitors of DNA Polymerase III Holoenzyme System. The settings on record: reconstituted DNA polymerase III holoenzyme replication, biochemical; series mostly up to 57.1 µM; activity change, negative = inhibition: at the top concentration. The procedure: NIH Molecular Libraries Screening Centers Network [MLSCN]
NIH Chemical Genomics Center [NCGC]
Assay Provider: Charles McHenry, University of Colorado
E. coli DNA polymerase III holoenzyme complex was assayed for DNA production by fluorescent detection of the double-stranded DNA product with PicoGreen dye. The holoenzyme complex was reconstituted from the following purified protein components: DNA Polymerase III, beta subunit processivity factor, SSB single-stranded DNA binding protein, and Primase. Single-stranded, circular M13Gori was used as a substrate with dNTPs and NTPs also supplied to the substrate reagent. Compounds from the NCGC collection were incubated with the holoenzyme mixture for 15 min at room temperature to allow binding to occur, and then the reaction was started by the addition of substrate. After 30 min incubation at room temperature, PicoGreen solution containing EDTA was added to stop the reaction and to visualize the double-stranded DNA produced. Reaction progress was measured in a ViewLux CCD imager in fluorescence intensity mode by using 480 nm excitation and 540 nm emission filter set.
NCGC Assay Protocol Summary:
Buffer. 50 mM Hepes-KOH, pH 7.5, 5 % Glycerol, 0.02% NP40, 30 mM potassium;
glutamate, 1.5 mM Magnesium Acetate, 16 uM TCEP.
Buffer in columns 3 and 4 as negative control (no enzyme).
Substrate solution: 5 uM each dATP, dGTP, dCTP and TTP, 50 uM each GTP, CTP, UTP and 200 uM ATP, 1.4 nM M13gori (final concentrations).
Enzyme: 154 nM SSB, 2 nM Primase, 1 nM Beta, 0.35 nM Pol III (final concentrations).
PicoGreen/EDTA: 10 mM Tris-HCl, 10 mM EDTA, 5 uM PicoGreen (final concentrations).
Control titration: ChemBridge 5805060 (from 10 mM, then 1:2, in duplicate) was pin-transferred to upper half of column 2.
Three uL of holoenzyme mixture were dispensed to 1536-well Greiner black solid bottom plates. Compounds and controls (23 nL) were transferred via Kalypsys PinTool. The plates were incubated for 15 min at room temperature, and then 1 uL of substrate solution was added to start the reaction. After room temperature incubation for 35 minutes, 1 uL of PicoGreen solution was added to each well and the plates were read 480 nm excitation and 540 nm emission using ViewLux (Perkin-Elmer) High-throughput CCD imager and fluorescence protocol settings.
Keywords: NIH Roadmap, MLSCN, MLI, MLSMR, qHTS, NCGC, DNA Polymerase III, DNAPol3, DNAPoly3, DNA replication targets
Turning to `CN1CCCC(OC(=O)COc2ccc(Br)cc2)C1` (centres undefined), the “activity change, negative = inhibition” value is -3.3% (inactive). On to `CC[C@]1([C@H]2O[C@@H]([C@@H]3O[C@](O)(CO)[C@@H](C)C[C@H]3C)C[C@H]2C)CC[C@@H]([C@]2(C)CC[C@@]3(C[C@@H](O)[C@@H](C)[C@@H]([C@H](C)[C@H](OC)[C@H](C)C(=O)O)O3)O2)O1`, for which the “activity change, negative = inhibition” value was -3.8% [at 25.6 µM] (inactive). The same measure, in the same setting: with `c1ccc(Cc2nn3c(Cn4cnc5ccccc54)nnc3s2)cc1` the figure was -6.2% (inactive); with `COCCCNC(=O)c1ccc(CNS(=O)(=O)c2ccc(NC(C)=O)cc2)cc1`, -6.1% (inactive). Regarding `COc1ccc(OC)c(C(=O)c2ccc(C(=O)O)cc2)c1`, the “activity change, negative = inhibition” value was 1.1% (inactive). For the compound `c1ccc(CSCCc2ccncc2)cc1`, the activity change, negative = inhibition is -2.4% [at 11.4 µM]. For `COCCNc1nc(-n2nc(C)cc2C)nc2sc3c(c12)CCCC3`, the “activity change, negative = inhibition” value is -2.3% (inactive). Consider `O=C1c2cccc3cccc(c23)N1CN1CCN(c2ccccn2)CC1`, for which the “activity change, negative = inhibition” value was -6.4% (inactive). On to `O=C(Nc1ccon1)c1cccc(Cl)c1`, for which the “activity change, negative = inhibition” value is -2.9% (inactive).

For `Cc1cc(Nc2ccc(Br)cc2F)n2ncnc2n1`, the “activity change, negative = inhibition” value is -4.2% (inactive). In the case of `CC(=O)OCC(COC(C)=O)OC(C)=O`, the “activity change, negative = inhibition” value is 6% (inactive).

Turning to `N#CC1=C(N)Oc2cc(O)ccc2C1C1CCCCC1` (centres undefined), the “activity change, negative = inhibition” value is -6.4% (inactive). For `COc1cc(=O)[nH]c(=O)n1C(=O)Cc1ccccc1`, the “activity change, negative = inhibition” value is -6% (inactive). On the same count and under the same terms, with `COc1ccc(C)c(Cn2c(-c3nonc3N)nc3ccccc32)c1` the figure was 3.6% (inactive); with `CC(C)c1nnc(NC(=O)C2CCCN2S(=O)(=O)c2ccc(Cl)cc2)s1` (centres undefined), -2.6% (inactive); with `COc1ccc(Cn2cccc(NC(=O)Nc3ccc(C#N)cc3)c2=O)cc1`, -2.6% (inactive). Same read-out and setting: to `CC(Cc1ccccc1)C(=O)N(C)Cc1ccccc1` (centres undefined) belongs 6.7% (inactive); to `O=C1CN(C(=O)COC(=O)C2CC(=O)N(Cc3ccco3)C2)c2ccccc2N1` (centres undefined), -5.6% (inactive).

For the compound `COc1ccc(CCNC(=O)CCn2c(=O)oc3ccccc32)cc1OC`, the “activity change, negative = inhibition” value was -6.6% (inactive). The same measure, in the same setting: to `CCCCSc1nc2c(c(=O)n1CC)SC(C)C2` (centres undefined) belongs -8.4% (inactive); to `CCOc1ccc(NC(=O)CCC(=O)n2nc(C)cc2C)cc1`, -2.9% (inactive); to `COc1cccc2cc(C(C)N(CCCN3CCOCC3)C(=O)Nc3ccc(Cl)cc3)oc12` (centres undefined), -0.7% (inactive). Take `Cc1cc(C)cc(N(CC(=O)Nc2c(C)n(C)n(-c3ccccc3)c2=O)S(C)(=O)=O)c1`: the activity change, negative = inhibition is 2.7% [at 11.4 µM]. For the compound `CCOc1ccc(CCNC(=O)C2CCN(c3ccc(N4CCOCC4)nn3)CC2)cc1OCC`, the “activity change, negative = inhibition” value is -4.2% (inactive). As to `CCOC(=O)C1Cn2c(nc3c(c2=O)C(C)(CC)Cc2ccccc2-3)S1` (centres undefined), the “activity change, negative = inhibition” value is 2.7% (inactive). For the compound `CC(C)c1cc(CN(C)C)c(O)c(C(C)(C)C)c1`, the activity change, negative = inhibition was -6.4% [at 11.4 µM]. Still for that read-out and setting: with `Cc1ccccc1C(=O)NCCN=C1NS(=O)(=O)c2ccccc21` the figure was 2.9% (inactive); with `COc1ccc(OCC(=O)N2CCN(C(=O)c3cccs3)CC2)cc1`, -3.6% (inactive). As for `COc1ccc(NC(=O)N2CC3(CCN(C(C)=O)CC3)C2)cc1`, the “activity change, negative = inhibition” value was -2.4% (inactive). For the compound `COc1ccc(C(=O)OCC(=O)c2ccc(C)c(S(=O)(=O)N3CCOCC3)c2)cc1OC`, the “activity change, negative = inhibition” value is -0.2% (inactive). The same measure, in the same setting: to `CCCOC(=O)Cc1c(O)c2ccccc2[nH]c1=O` belongs 2.4% (inactive); to `O=C(NCCCN1CCCCCC1)c1ccc(N2CCCC2=O)cc1`, -2.7% (inactive). Regarding `C[C@@H](C(=O)Nc1ccc2ccccc2c1)[C@@H]1C[C@@]1(C)[C@@H](NC(=O)c1cccnc1)c1ccccc1`, the “activity change, negative = inhibition” value was 2.5% (inactive). Still for that read-out and setting: to `N#Cc1ccccc1-c1ccc2ncnc(NCc3cccnc3)c2c1` belongs -7.4% (inactive); to `O=C(Nc1ccccc1C(=O)N1CCOCC1)C1CCC(=O)N1C1CCCC1` (centres undefined), -7.4% (inactive); to `COc1ccc(CC(=O)n2nc(-c3cccnc3)nc2N)cc1`, -4.3% (inactive).

With `Cc1cc(=O)oc(C)c1C(=O)NCc1ccc(F)cc1`, the “activity change, negative = inhibition” value was -6.9% (inactive). Same read-out and setting: to `Nc1nonc1C(=O)NCCc1ccccc1` belongs -6.7% (inactive).

As to `COC(=O)c1ccccc1NC(=O)C1CCN(S(=O)(=O)c2cc(OC)ccc2OC)CC1`, the “activity change, negative = inhibition” value was -4.8% (inactive). As to `CC[N+](C)(CC)CCC[n+]1c(-c2ccccc2)c2cc(N)ccc2c2ccc(N)cc21`, the Potency was 2 µM (active). For the compound `CC1CCCC(C)N1CCCNC(=O)c1cc2c(=O)n(C)c3ccccc3c2n1C` (centres undefined), the “activity change, negative = inhibition” value was -10.1% (inactive). Turning to `Cc1cc(C)cc(NC(=O)C2CCN(c3nc(C)cc(C)n3)CC2)c1`, the “activity change, negative = inhibition” value is -1.5% (inactive). For `O=c1cc(-c2ccc(O)c(O)c2)oc2cccc(O)c12`, the “activity change, negative = inhibition” value is -19.4% (inactive). Same read-out and setting: with `Clc1ccc(C=Nc2ccc3c(c2)Cc2ccccc2-3)c(Cl)c1` the figure was -10.3% [at 11.4 µM]; with `C/C=C/C=C/C(=O)O`, -6.6% (inactive). The same measure, in the same setting: to `CCCn1c(-c2ccc(F)cc2)nc2c(NCC3CCCN3CC)nc(C)nc21` (centres undefined) belongs -1.2% (inactive). On the same count and under the same terms, with `c1ccc2nc(C3=NCCN3)cnc2c1` the figure was -3.7% (inactive).

Turning to `CN(C)C(=O)c1ccc(-c2cncnc2NC2CCNCC2)cc1`, the “activity change, negative = inhibition” value was -0.4% (inactive).

For the compound `Oc1ccc(Cn2cc[nH]c2=S)cc1`, the “activity change, negative = inhibition” value is -0.6% (inactive). For `CS(=O)(=O)Nc1cccc(-c2cncnc2Nc2ccccc2)c1`, the “activity change, negative = inhibition” value is -2% (inactive).

With `CC(C)C[C@H](NC(=O)NCCc1ccc(Cl)cc1)C(=O)O`, the “activity change, negative = inhibition” value is 0.4% (inactive). Still for that read-out and setting: with `O=C(CSc1nc(-c2ccco2)cc(C(F)(F)F)n1)N1CCc2ccccc2C1` the figure was 4.6% (inactive); with `Cc1c(C)c2c(c(C)c1O)CC[C@@](C)(CN1CCN(c3cc(N4CCCC4)nc(N4CCCC4)n3)CC1)O2`, 6.2% (inactive). The same measure, in the same setting: to `c1ccc2cc3[nH]c(CN4CCCCC4)nc3cc2c1` belongs -7.3% (inactive).
